Records with an inconclusive call do not appear. Active and inactive are the calls of the source. Calls come from the whole dose curve; as a rule, active = well fitted curve in the direction sought with a large enough effect; inconclusive = small, poorly fitted or top-dose-only effect, or another doubt; inactive = no such curve, though single readings can be large; an effect the other way counts as inactive or inconclusive.
Legend:
[1] = qHTS of pediatric cancer cell lines to identify multiple opportunities for drug repurposing: Primary screen for TC32 cells (AID 1347089); note: nearly all actives have a fitted effect of over 60% in size
In short: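 Measured quantity: luminescence from CellTiter-Glo, reflecting metabolically active TC32 cells following 48 h of compound. Curves came straight from multi-point titrations, with 8 or 11 points in primary and 11 in confirmatory screening.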

[2] = qHTS of pediatric cancer cell lines to identify multiple opportunities for drug repurposing: Primary screen for DAOY cells (AID 1347090); note: series mostly up to about 46 µM; nearly all actives have a fitted effect of over 55% in size
In short: (§1)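 Eight- or eleven-point concentration series, 48 h treatment at 37 degrees C in growth media; readout CellTiter-Glo luminescence. Potency and efficacy were taken from the concentration-response curves.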

[3] = qHTS of pediatric cancer cell lines to identify multiple opportunities for drug repurposing: Primary screen for SJ-GBM2 cells (AID 1347091)
In short: as §1

[4] = qHTS of pediatric cancer cell lines to identify multiple opportunities for drug repurposing: Primary screen for A673 cells (AID 1347092); note: nearly all actives have a fitted effect of over 45% in size; note: potency is the fitted concentration of half-maximal effect
In short: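 Cells are plated, rested 5 h, dosed by pintool, incubated 48 h, then lysed with CellTiter-Glo and read by luminescence. DMSO is the neutral control; bortezomib at 2.3 uM final is the positive control.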

[5] = qHTS of pediatric cancer cell lines to identify multiple opportunities for drug repurposing: Primary screen for BT-37 cells (AID 1347094); note: potency is the fitted concentration of half-maximal effect
In short: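 Quantitative HTS format: each compound titrated (MIPE 11 points from 0.78 nM, NPC 8 points from 0.59 nM) onto cells plated 5 hours earlier. After 48 h at 37 degrees C, CellTiter-Glo luminescence was recorded.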

[6] = qHTS of pediatric cancer cell lines to identify multiple opportunities for drug repurposing: Primary screen for SK-N-MC cells (AID 1347093); note: series mostly up to about 46 µM
In short: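 Metabolically active cells were quantified by ATP-dependent luminescence (CellTiter-Glo, 15 min at room temperature) following 48 h treatment. Cells had been plated at 500-1,000 per well and settled for 5 h beforehand.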

Measured: Potency

[O-][n+]1cccc(/C(Cl)=N/OC[C@@H](O)CN2CCCCC2)c1
not listed: [6]
inactive: all other assays above

CC(=O)OCC[N+](C)(C)C
not listed: [6]
inactive: all other assays above

CN1Cc2cc(C(=O)N3CCC(C4CCNCC4)CC3)ccc2NC(CC(=O)O)C1=O (stereo not drawn)
not listed: [6]
inactive: all other assays above

CC(=O)/C=C/C=C1/C2CCC(C2)C1(C)C (stereo not drawn)
not listed: [6]
inactive: all other assays above

CC(C)CCCC(C)NCCC(C)C (stereo not drawn)
not listed: [6]
inactive: all other assays above

CCCC(=O)O[C@]1(C(=O)COC(=O)CC)CC[C@H]2[C@@H]3CCC4=CC(=O)CC[C@]4(C)[C@H]3[C@@H](O)C[C@@]21C
inactive: all assays above

O=c1[nH]c2ccccc2c(=O)n1CCCl
inactive: all assays above

OC(CCCN1CCCCC1)(c1ccccc1)c1ccccc1
not listed: [6]
inactive: all other assays above

Cc1ncc([N+](=O)[O-])n1C
not listed: [6]
inactive: all other assays above

CN1CCC(Nc2ncc3ncnc(Nc4ccc(F)c(Cl)c4)c3n2)CC1
active: [4] 21.1 µM | [5] 17.4 µM
inactive: [1] | [2] | [3]

OC[C@]1(O)OC[C@@H](O)[C@H](O)[C@@H]1O
inactive: all assays above

CCC(CN)=C(c1ccccc1)c1ccccc1
not listed: [6]
inactive: all other assays above

C1N2CN3CN1CN(C2)C3
not listed: [6]
inactive: all other assays above

CC(=O)[C@@]1(O)CC[C@H]2[C@@H]3C[C@H](C)C4=CC(=O)CC[C@]4(C)[C@H]3CC[C@@]21C
not listed: [6]
inactive: all other assays above

O=C(c1ccccc1)c1ccccc1
not listed: [6]
inactive: all other assays above

CN(C)CCOC(c1ccccc1)c1ccc(Br)cc1 (stereo not drawn)
not listed: [6]
inactive: all other assays above

CCOc1ccc(NS(=O)(=O)c2ccc(N)cc2)nn1
not listed: [6]
inactive: all other assays above

Cc1ccc(Cl)c(OCC(O)CNC(C)(C)C)c1 (stereo not drawn)
inactive: all assays above

Nc1ccc(O)cc1
not listed: [6]
inactive: all other assays above

CCOC(=O)O[C@]1(C(=O)OCCl)CC[C@H]2[C@@H]3CCC4=CC(=O)C=C[C@]4(C)[C@H]3[C@@H](O)C[C@@]21C
not listed: [4]
inactive: all other assays above

OC1(c2ccccc2)CCNCC1
inactive: [1] | [2] | [3] | [6]

Reference: PubChem BioAssay (NCATS)
